Assay results reported in PubChem BioAssay AID1159580 (chemical genetic matrix, 2015).
In all, about 5,500 compounds went through this assay and about 2,000 (36%) were called active. About 18% were inconclusive and are not listed. No stated cut-off is given here; in the data, active means normalized growth mostly below about 0.91 (no sharp cut-off); inconclusive means no clear call, values can overlap the other calls; inactive means mostly above about 0.92. Some of the results follow.

Test: chemical genetic growth profiling, strain panel (AID 1159580);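 further: tested at 20 µM; growth read once vehicle control cultures reached saturation at 30 °C; 1 = growth at the plate median or of vehicle wells; lower values mean less growth of the strain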
Conditions: growth OD
[1] = S. cerevisiae deletion strains, locus YHR030C, strain SLT2, hits give low values
[2] = S. cerevisiae deletion strains, locus YJL187C, strain SWE1, hits give low values
[3] = S. cerevisiae deletion strains, locus YAL013W, strain DEP1, hits give low values
[4] = S. cerevisiae deletion strains, locus YJR075W, strain HOC1, hits give low values
[5] = S. cerevisiae deletion strains, locus YNL153C, strain GIM3, hits give low values
[6] = S. cerevisiae deletion strains, locus YNL322C, strain KRE1, hits give low values
[7] = S. cerevisiae deletion strains, locus YPL055C, strain LGE1, hits give low values

Measured: normalized growth

C=CC[C@@H]1/C=C(\C)C[C@H](C)C[C@H](OC)[C@H]2O[C@@](O)(C(=O)C(=O)N3CCCC[C@H]3C(=O)O[C@H](/C(C)=C/[C@@H]3CC[C@@H](O)[C@H](OC)C3)[C@H](C)[C@@H](O)CC1=O)[C@H](C)C[C@@H]2OC
inactive: S. cerevisiae deletion strains, locus YAL030W, strain snc1, hits give low values 1.02 | S. cerevisiae deletion strains, locus YBR009C, strain hhf1, hits give low values 0.946 | S. cerevisiae deletion strains, locus YBR023C, strain chs3, hits give low values 1 | S. cerevisiae deletion strains, locus YBR231C, strain swc5, hits give low values 0.988 | S. cerevisiae deletion strains, locus YBR279W, strain paf1, hits give low values 1.03 | S. cerevisiae deletion strains, locus YCL011C, strain gbp2, hits give low values 0.988 | S. cerevisiae deletion strains, locus YCL069W, strain vba3, hits give low values 1.02 | S. cerevisiae deletion strains, locus YCR088W, strain abp1, hits give low values 0.995 | S. cerevisiae deletion strains, locus YDL005C, strain med2, hits give low values 1.04 | S. cerevisiae deletion strains, locus YDL040C, strain nat1, hits give low values 1.02 | S. cerevisiae deletion strains, locus YDR001C, strain nth1, hits give low values 1.04 | S. cerevisiae deletion strains, locus YDR159W, strain sac3, hits give low values 0.974 | S. cerevisiae deletion strains, locus YDR297W, strain sur2, hits give low values 1.03 | S. cerevisiae deletion strains, locus YDR334W, strain swr1, hits give low values 1.1 | S. cerevisiae deletion strains, locus YDR335W, strain msn5, hits give low values 0.96 | S. cerevisiae deletion strains, locus YEL003W, strain gim4, hits give low values 0.99 | S. cerevisiae deletion strains, locus YEL037C, strain rad23, hits give low values 1.04 | S. cerevisiae deletion strains, locus YEL061C, strain CIN8 (second series), hits give low values 1 | S. cerevisiae deletion strains, locus YER015W, strain faa2, hits give low values 1.04 | S. cerevisiae deletion strains, locus YER111C, strain swi4, hits give low values 1.02 | S. cerevisiae deletion strains, locus YGL167C, strain pmr1, hits give low values 1.06 | S. cerevisiae deletion strains, locus YGL227W, strain vid30, hits give low values 1.05 | S. cerevisiae deletion strains, locus YGL240W, strain doc1, hits give low values 1.06 | S. cerevisiae deletion strains, locus YGL253W, strain hxk2, hits give low values 0.983 | S. cerevisiae deletion strains, locus YHR013C, strain ard1, hits give low values 0.912 | S. cerevisiae deletion strains, locus YHR027C, strain rpn1, hits give low values 1.03 | S. cerevisiae deletion strains, locus YHR142W, strain chs7, hits give low values 0.881 | S. cerevisiae deletion strains, locus YJL092W, strain hpr5, hits give low values 1.02 | S. cerevisiae deletion strains, locus YJL115W, strain asf1, hits give low values 1.05 | S. cerevisiae deletion strains, locus YJL154C, strain vps35, hits give low values 1.04 | S. cerevisiae deletion strains, locus YJL166W, strain qcr8, hits give low values 0.982 | [2] 1.03 | S. cerevisiae deletion strains, locus YKL160W, strain elf1, hits give low values 0.956 | S. cerevisiae deletion strains, locus YKR026C, strain gcn3, hits give low values 1.04 | S. cerevisiae deletion strains, locus YKR091W, strain srl3, hits give low values 1.04 | S. cerevisiae deletion strains, locus YLL001W, strain dnm1, hits give low values 0.932 | S. cerevisiae deletion strains, locus YLL026W, hits give low values 1.02 | S. cerevisiae deletion strains, locus YLL041C, strain sdh2, hits give low values 1.05 | S. cerevisiae deletion strains, locus YLR027C, strain aat2, hits give low values 0.976 | S. cerevisiae deletion strains, locus YLR221C, strain rsa3, hits give low values 0.922 | S. cerevisiae deletion strains, locus YLR258W, strain gsy2, hits give low values 0.986 | S. cerevisiae deletion strains, locus YLR357W, strain rsc2, hits give low values 0.949 | S. cerevisiae deletion strains, locus YLR370C, strain arc18, hits give low values 0.936 | S. cerevisiae deletion strains, locus YLR384C, strain iki3, hits give low values 1.05 | S. cerevisiae deletion strains, locus YML120C, strain ndi1, hits give low values 0.965 | S. cerevisiae deletion strains, locus YMR058W, strain fet3, hits give low values 0.995 | S. cerevisiae deletion strains, locus YMR129W, hits give low values 1.04 | S. cerevisiae deletion strains, locus YNL209W, strain ssb2, hits give low values 1.03 | S. cerevisiae deletion strains, locus YNL248C, strain rpa49, hits give low values 1.03 | S. cerevisiae deletion strains, locus YNL322C, strain KRE1 (second series), hits give low values 0.962 | S. cerevisiae deletion strains, locus YNR049C, strain mso1, hits give low values 1.03 | S. cerevisiae deletion strains, locus YOR070C, strain gyp1, hits give low values 0.944 | S. cerevisiae deletion strains, locus YOR080W, strain dia2, hits give low values 1.05 | S. cerevisiae deletion strains, locus YOR083W, strain WHI5, hits give low values 0.931 | S. cerevisiae deletion strains, locus YOR265W, strain rbl2, hits give low values 1.05 | S. cerevisiae deletion strains, locus YOR290C, strain snf2, hits give low values 0.894 | S. cerevisiae deletion strains, locus YPL078C, strain atp4, hits give low values 0.951 | S. cerevisiae deletion strains, locus YPL240C, strain hsp82, hits give low values 1.03
active: S. cerevisiae deletion strains, locus YAL021C, strain ccr4, hits give low values 0.844 | S. cerevisiae deletion strains, locus YAL026C, strain drs2, hits give low values 0.6 | S. cerevisiae deletion strains, locus YBL061C, strain skt5, hits give low values 1.09 [resistant] | S. cerevisiae deletion strains, locus YBR171W, strain sec66, hits give low values 1.14 [resistant] | S. cerevisiae deletion strains, locus YCL016C, strain dcc1, hits give low values 0.896 | S. cerevisiae deletion strains, locus YDR069C, strain doa4, hits give low values 0.829 | S. cerevisiae deletion strains, locus YDR137W, strain rgp1, hits give low values 0.174 | S. cerevisiae deletion strains, locus YDR195W, strain ref2 0.773 | S. cerevisiae deletion strains, locus YDR392W, strain spt3, hits give low values 0.55 | S. cerevisiae deletion strains, locus YER016W, strain bim1, hits give low values 0.909 | S. cerevisiae deletion strains, locus YER155C, strain BEM2 (second series), hits give low values 0.705 | S. cerevisiae deletion strains, locus YFR010W, strain ubp6, hits give low values 0.877 | S. cerevisiae deletion strains, locus YGL173C, strain kem1, hits give low values 0.848 | [1] 0.7 | S. cerevisiae deletion strains, locus YHR079C, strain IRE1, hits give low values 0.719 | S. cerevisiae deletion strains, locus YJL095W, strain BCK1 (second series), hits give low values 0.91 | S. cerevisiae deletion strains, locus YJL095W, strain BCK1, hits give low values 0.754 | S. cerevisiae deletion strains, locus YJL129C, strain trk1, hits give low values 0.845 | S. cerevisiae deletion strains, locus YJL164C, strain tpk1, hits give low values 0.915 | S. cerevisiae deletion strains, locus YJR066W, strain TOR1, hits give low values 0.746 | S. cerevisiae deletion strains, locus YLR113W, strain HOG1, hits give low values 0.66 | S. cerevisiae deletion strains, locus YLR262C, strain YPT6 (second series), hits give low values 0.137 | S. cerevisiae deletion strains, locus YLR320W, strain mms22, hits give low values 0.734 | S. cerevisiae deletion strains, locus YLR342W, strain FKS1, hits give low values 0.0809 | S. cerevisiae deletion strains, locus YMR125W, strain sto1, hits give low values 0.844 | S. cerevisiae deletion strains, locus YMR205C, strain PFK2, hits give low values 0.78 | S. cerevisiae deletion strains, locus YMR231W, strain pep5, hits give low values 0.176 | S. cerevisiae deletion strains, locus YNL071W, strain lat1, hits give low values 0.746 | S. cerevisiae deletion strains, locus YNL183C, strain NPR1, hits give low values 0.781 | S. cerevisiae deletion strains, locus YOR001W, strain rrp6, hits give low values 0.761 | S. cerevisiae deletion strains, locus YOR106W, strain vam3, hits give low values 0.736 | S. cerevisiae deletion strains, locus YOR231W, strain MKK1, hits give low values 0.7 | S. cerevisiae deletion strains, locus YOR270C, strain vph1, hits give low values 0.514 | S. cerevisiae deletion strains, locus YPL051W, strain arl3, hits give low values 0.67 | S. cerevisiae deletion strains, locus YPL106C, strain sse1, hits give low values 0.72 | S. cerevisiae deletion strains, locus YPL256C, strain CLN2, hits give low values 0.695

N[C@@H](Cn1ccc(=O)[nH]c1=O)C(=O)O
inactive: [3] 0.988 | S. cerevisiae deletion strains, locus YAL040C, strain CLN3, hits give low values 1.06 | S. cerevisiae deletion strains, locus YCL061C, strain MRC1 (second series), hits give low values 1 | S. cerevisiae deletion strains, locus YDR363W, strain ESC2, hits give low values 1 | S. cerevisiae deletion strains, locus YER002W, strain NOP16, hits give low values 0.995 | [4] 0.97 | S. cerevisiae deletion strains, locus YMR307W, strain GAS1, hits give low values 0.978 | S. cerevisiae deletion strains, locus YNL128W, strain TEP1, hits give low values 1 | [5] 1.03 | S. cerevisiae deletion strains, locus YNL175C, strain NOP13, hits give low values 0.995 | S. cerevisiae deletion strains, locus YNL197C, strain WHI3, hits give low values 1 | S. cerevisiae deletion strains, locus YNL224C, strain SQS1, hits give low values 1.01 | [6] 0.975 | S. cerevisiae deletion strains, locus YOR083W, strain WHI5 (second series), hits give low values 1.01 | [7] 0.998

CCOC(=O)c1ccc(N2CC3CCCCN3C2c2ccc(Cl)c(Cl)c2)cc1 (stereo not drawn)
active: S. cerevisiae deletion strains, locus YLR262C, strain YPT6, hits give low values 0.744
inactive: [3] 0.989 | S. cerevisiae deletion strains, locus YBR229C, strain ROT2, hits give low values 0.974 | S. cerevisiae deletion strains, locus YCL061C, strain MRC1, hits give low values 0.991 | S. cerevisiae deletion strains, locus YDL101C, strain DUN1, hits give low values 1 | S. cerevisiae deletion strains, locus YDL134C, strain PPH21, hits give low values 1.01 | S. cerevisiae deletion strains, locus YDR150W, strain NUM1, hits give low values 0.992 | S. cerevisiae deletion strains, locus YEL061C, strain CIN8, hits give low values 0.993 | S. cerevisiae deletion strains, locus YGR078C, strain PAC10, hits give low values 0.992 | S. cerevisiae deletion strains, locus YGR229C, strain SMI1, hits give low values 1 | [1] 0.971 | S. cerevisiae deletion strains, locus YHR087W, strain rtc3, hits give low values 0.992 | [2] 0.982 | S. cerevisiae deletion strains, locus YJR043C, strain POL32, hits give low values 1.01 | [4] 0.998 | S. cerevisiae deletion strains, locus YLR039C, strain RIC1, hits give low values 0.889 | S. cerevisiae deletion strains, locus YLR058C, strain SHM2 (second series), hits give low values 0.997 | S. cerevisiae deletion strains, locus YLR085C, strain ARP6, hits give low values 0.97 | S. cerevisiae deletion strains, locus YML094W, strain GIM5, hits give low values 0.972 | S. cerevisiae deletion strains, locus YMR219W, strain ESC1, hits give low values 0.984 | S. cerevisiae deletion strains, locus YMR263W, strain SAP30, hits give low values 0.976 | [5] 0.997 | S. cerevisiae deletion strains, locus YNL298W, strain CLA4 (second series), hits give low values 1.02 | [6] 1 | S. cerevisiae deletion strains, locus YNR030W, strain Alg12, hits give low values 0.997 | [7] 0.922 | S. cerevisiae deletion strains, locus YPL241C, strain CIN2, hits give low values 0.987 | S. cerevisiae deletion strains, locus YPR135W, strain CTF4, hits give low values 0.893 | S. cerevisiae strains, strain wild type, hits give low values 1.01
